This note sets out measurements from PubChem BioAssay (EPA / NIEHS).

The structures appear in SMILES notation. “And” between values parts separate entries of the source, which are not always exact repeats. Equal entries are not always repeated. Records with an inconclusive call do not appear. More than one record can exist for a structure, and the calls need not agree. The source made the active and inactive calls. The calls were made as follows: active = hit-call score of the fitted dose curve at least 0.9, where 1 is the maximum; inconclusive = response in the unintended direction; inactive = score below 0.9.

As a reminder, the AC50 is the concentration giving half of the maximal activity seen.

Test [1] deals with Estrogen receptor (Homo sapiens) (UniProt P03372). Kind of test: NVS_NR_hER: NovaScreen (NVS) Nuclear Receptor Binding Assay for human Estrogen Receptor (ER) (AID 2283348). The method in brief:
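Radiodetection of ligand displacement in a lysate-based, cell-free format using MCF7 extracts, read at 18 hours. Duplicate 25 uM primary testing, then concentration series for actives.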

A short description of test [2]: TOX21_p53_BLA_p2_viability: Viability Assessment in the Tox21 HCT-116 p53 Agonism Beta-lactamase Assay, Phase 2 (AID 2283591).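 Also: compound exposure lasted 16 h at 37 °C; actives lower the ATP signal meaning cytotoxicity.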 An outline of the steps:
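HCT-116 p53-bla cells (4000/well) rested 5 h at 37C, then received compounds in DMSO (217-fold dilution) for 16 h at 37C, 5% CO2. After the CCF4 read, CellTiter-Glo was added; ATP luminescence was read after 30 min at room temperature.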

Test [3] deals with Cellular tumor antigen p53 (Homo sapiens) (UniProt P04637). Kind of test: TOX21_p53_BLA_p2_ratio: Tox21 HCT-116 p53 Agonism Beta-lactamase Assay, Ratio, Phase 2 (AID 2283592). An outline of the steps:
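DMSO-normalized, positive-direction endpoint derived from the 460 nm/530 nm FRET ratio in HCT116 p53 beta-lactamase reporter cells exposed 16 h at 37C and loaded with CCF4-AM for 2 h.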

The nature of test [4]: TOX21_p53_BLA_p3_viability: Viability Assessment in the Tox21 HCT-116 p53 Agonism Beta-lactamase Assay, Phase 3 (AID 2283593).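 Also: cells exposed to compound for 16 h before reading.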 The method in brief:
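HCT-116 cells (4000/well) rested 5 h at 37C, then got DMSO compounds by pin tool (217-fold dilution) for 16 h at 37C, 5% CO2. After the bla read, CellTiter-Glo was added and luminescence read at 30 min, room temperature.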

The nature of test [5]: TOX21_p53_BLA_p4_viability: Viability Assessment in the Tox21 HCT-116 p53 Agonism Beta-lactamase Assay, Phase 4 (AID 2283597).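 Also: hits lower the luminescence signal meaning cytotoxicity.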 The method in brief: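 In this multiplexed secondary endpoint, HCT116 cells (4000 per well, compound at 5 h, 16 h treatment) received CellTiter-Glo after the beta-lactamase read. Luminescence after 30 min RT reflects ATP, and falling signal marks cytotoxicity.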

In test [6] the target is Cellular tumor antigen p53 (Homo sapiens) (UniProt P04637). Kind of test: TOX21_p53_BLA_p5_ratio: Tox21 HCT-116 p53 Agonism Beta-lactamase Assay, Ratio, Phase 5 (AID 2283599). The method in brief: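 HCT-116 cells carrying a p53-inducible beta-lactamase reporter were seeded at 4000 cells/well and dosed after 5 h with compound in DMSO (217-fold dilution). After 16 h at 37C, CCF4-AM substrate was added for 2 h, and the 460/530 nm emission ratio was scored as gain-of-signal versus DMSO.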

Test [7] shares this target. Kind of test: TOX21_p53_BLA_p4_ratio: Tox21 HCT-116 p53 Agonism Beta-lactamase Assay, Ratio, Phase 4 (AID 2283601). The method in brief:
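HCT116 cells carrying an inducible beta-lactamase reporter were plated at 4000 cells/well, rested 5 h, then exposed to compounds in DMSO (217-fold dilution) for 16 h at 37C. CCF4-AM substrate was loaded 2 h at room temperature; 460/530 nm emission ratio scored gain-of-signal versus DMSO.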

Test [8] has the same target. Kind of test: TOX21_p53_BLA_p3_ratio: Tox21 HCT-116 p53 Agonism Beta-lactamase Assay, Ratio, Phase 3 (AID 2283596). An outline of the steps: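 Cells were seeded at 4000/well, rested 5 h at 37C, then dosed with DMSO compound solutions (217-fold dilution) for 16 h. CCF4-AM substrate was loaded for 2 h at room temperature, and the 460/530 nm emission ratio was fitted for gain of signal versus DMSO.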

The nature of test [9]: TOX21_p53_BLA_p5_viability: Viability Assessment in the Tox21 HCT-116 p53 Agonism Beta-lactamase Assay, Phase 5 (AID 2283600). An outline of the steps: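 Here cell health was gauged by ATP levels in wells holding 4000 cells, each treated 16 h with DMSO-delivered compounds at 217-fold dilution; reduced luminescence marked toxicity.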

Estrogen receptor (Homo sapiens), sequence (P03372 whole entry, looked up): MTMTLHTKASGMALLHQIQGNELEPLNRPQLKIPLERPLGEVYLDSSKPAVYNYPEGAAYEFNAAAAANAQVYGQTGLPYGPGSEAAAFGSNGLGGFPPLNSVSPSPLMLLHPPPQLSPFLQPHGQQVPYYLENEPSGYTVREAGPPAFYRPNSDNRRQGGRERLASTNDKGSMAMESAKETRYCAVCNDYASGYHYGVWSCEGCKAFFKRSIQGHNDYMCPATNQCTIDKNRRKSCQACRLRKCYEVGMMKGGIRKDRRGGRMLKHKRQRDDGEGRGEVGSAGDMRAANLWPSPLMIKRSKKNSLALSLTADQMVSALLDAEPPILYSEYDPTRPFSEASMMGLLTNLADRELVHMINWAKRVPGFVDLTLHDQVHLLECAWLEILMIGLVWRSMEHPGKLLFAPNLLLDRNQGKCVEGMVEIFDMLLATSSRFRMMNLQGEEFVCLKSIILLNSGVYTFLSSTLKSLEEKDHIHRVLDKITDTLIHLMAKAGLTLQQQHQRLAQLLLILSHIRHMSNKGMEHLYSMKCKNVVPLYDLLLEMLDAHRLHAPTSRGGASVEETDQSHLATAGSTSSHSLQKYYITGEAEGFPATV
Cellular tumor antigen p53 (Homo sapiens), sequence (P04637 whole entry, looked up): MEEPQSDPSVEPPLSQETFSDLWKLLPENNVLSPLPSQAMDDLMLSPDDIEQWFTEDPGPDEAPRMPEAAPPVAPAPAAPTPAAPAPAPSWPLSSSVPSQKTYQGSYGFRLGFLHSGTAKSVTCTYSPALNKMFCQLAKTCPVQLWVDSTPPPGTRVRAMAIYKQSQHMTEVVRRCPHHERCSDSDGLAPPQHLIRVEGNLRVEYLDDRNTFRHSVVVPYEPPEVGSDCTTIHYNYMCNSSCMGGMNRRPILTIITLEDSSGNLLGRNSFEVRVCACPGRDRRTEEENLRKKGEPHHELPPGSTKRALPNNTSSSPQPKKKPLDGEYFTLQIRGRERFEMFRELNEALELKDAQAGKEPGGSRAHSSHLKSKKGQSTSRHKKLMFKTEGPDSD

For the compound `CC(=O)CCc1ccc(OC(C)=O)cc1`, the result in [1], in test [2], in test [3], in test [4], in test [5] and in test [6] was inactive. Also, the outcome in [7] was inactive.
Consider `S=c1nc[nH]c2nc[nH]c12`, for which the AC50 in test [2] was 1.56 µM (active); in test [3] it was 7.89 µM (active) and 10.1 µM (active); in [4] it was 674 nM (active) and 2.62 µM (active); in [8] it was 9.95 µM (active) and 8 µM (active); in test [5], 1.65 µM (active) and 3 µM (active); in [6], 11.1 µM (active) and 8.01 µM (active). For the same compound, in [7], the half-maximal activity concentration (AC50) was 6.3 µM (active) and 6.4 µM (active). Further, the outcome in [2] and in test [9] was inactive.
`C[C@H](CCC(=O)O)[C@H]1CC[C@H]2[C@@H]3[C@H](O)C[C@@H]4C[C@H](O)CC[C@]4(C)[C@H]3CC[C@]12C`: the values for the AC50 in test [2] and in test [5] were 78.5 µM (active) and 87.1 µM (active), respectively. Further, the result in test [2], in test [3], in test [4], in test [8], in test [5] and in test [6] was inactive. For the same compound, the result in test [7] was inactive.
Regarding `C=C1CC[C@H](O)C/C1=C/C=C1\CCC[C@]2(C)[C@@H]([C@H](C)CCCC(C)C)CC[C@@H]12`, the AC50 in test [2] was 77.7 µM (active); in [4], 63.2 µM (active) and 34.4 µM (active); in [5] it was 45.7 µM (active) and 37.2 µM (active); in [9] it was 73.6 µM (active); in [7], 76.7 µM (active). The compound was called inactive in [2], in test [3], in test [8], in [6], in test [9] and in [7].
Regarding `CCCCCCC/C=C/C=O`, the compound was called inactive in [2], in [3], in test [4], in test [8], in [5] and in test [6]. Moreover, the compound was classed as inactive in test [9] and in test [7].
As to `O=[Se](O)O`, the half-maximal activity concentration (AC50) was 7.1 µM (active) in [2]; 13.3 µM (active) in test [4]; 0.548 µM (active) in test [8]; 26 µM (active) in test [5]; 2.46 µM (active) in test [6]; 4.23 µM (active) in test [7]. Further, the result in [2], in [4], in [8], in test [5], in [6] and in test [9] was inactive. In addition, in test [7], the result was inactive.
Consider `O=C(OCCOCCO)c1ccccc1Nc1cccc(C(F)(F)F)c1`, for which the compound was classed as inactive in [2] and in test [3].
For `SC1CCCC1`, in test [1], the compound was called inactive.
Regarding `Cc1cc(Br)ccc1NC(=O)CCl`, in [1], the result was inactive. Besides, the AC50 in [2] was 69.3 µM (active); in [3], 23.2 µM (active); in [4], 46.1 µM (active); in test [8], 13.3 µM (active); in [5], 58.3 µM (active); in test [6], 13.3 µM (active). Moreover, the AC50 in [9] was 46.1 µM (active); in [7] it was 25.3 µM (active).
For `CCN(CC)c1ccc(N=Nc2ccc(S(=O)(=O)N(C)C)cc2)c(S(=O)(=O)NCC[n+]2ccccc2)c1`, the outcome in test [2] was inactive.
Consider `OCCOCCN1CCN(C(c2ccccc2)c2ccc(Cl)cc2)CC1` (configuration not stated), for which the compound was classed as inactive in test [2], in test [3], in test [4], in test [8], in [5] and in [6]. In addition, the compound was classed as inactive in test [9] and in test [7]. For the same compound, the AC50 is 0.000306 µM (active) in test [3], 0.000384 µM (active) in test [6] and 0.000245 µM (active) in test [7].
With `CC(C)(C)CC(C)(C)c1ccc(OCCO)cc1`, the compound was called inactive in [2], in test [3], in [4], in test [8], in test [5] and in test [6]. For the same compound, the call in test [9] and in test [7] was inactive. Further, the AC50 in test [3] is 5.43 µM (active); in test [5], 35.6 µM (active).
With `COC(=O)CCC(=O)O`, the compound was called inactive in test [2].
Take `CNC(=O)Nc1ccc(Cl)c(Cl)c1`: the compound was called inactive in [2], in test [3], in [4], in [8], in test [5] and in test [6]. Further, the compound was classed as inactive in test [9] and in [7].
Turning to `Oc1ccc2c(c1)Cc1ccccc1-2`, in test [1], the concentration at half-maximal activity (AC50) was 25 µM (active).
For `COc1cc(C(=S)N2CCOCC2)cc(OC)c1OC`, the call in test [2] and in test [3] was inactive.
Take `C[C@H](CCC(=O)O)[C@H]1CC[C@H]2[C@@H]3CC[C@@H]4C[C@H](O)CC[C@]4(C)[C@H]3C[C@H](O)[C@]12C`: the AC50 is 80.9 µM (active) in test [2]; 85.4 µM (active) in test [3]; 73.6 µM (active) in test [4]; 87.3 µM (active) in test [8]; 75.1 µM (active) and 36.4 µM (active) in test [5]; 86.7 µM (active) in test [6]. Besides, the values for the AC50 in [9] and in test [7] were 84.4 µM (active) and 87.2 µM (active), respectively. Besides, the result in test [2], in test [3], in test [4], in [8], in test [6] and in test [9] was inactive. Further, in test [7], the outcome was inactive.
As to `CCCCCCCCOCCCN`, the compound was classed as inactive in test [1], in test [2], in test [3], in test [8], in test [5] and in [6]. Further, the call in test [9] and in test [7] was inactive.
For `CC1=C(/C=C/C(C)=C/C=C/C(C)=C/C(=O)Nc2ccc(O)cc2)C(C)(C)CCC1`, the AC50 in test [2] was 44.5 µM (active); in test [3], 62.4 µM (active); in [4] it was 62.5 µM (active); in [8], 74.6 µM (active); in test [5], 53.7 µM (active) and 35 µM (active); in [6], 73.6 µM (active) and 37.7 µM (active). Also, the AC50 in test [9] is 43.7 µM (active) and 37.9 µM (active); in test [7], 72.5 µM (active) and 36.6 µM (active). The compound was called inactive in [2], in [3], in [4] and in [8].
As to `CC(C)CC(=O)C1C(=O)c2ccccc2C1=O`, the call in [1], in test [2], in [8], in test [9] and in [7] was inactive.
Consider `CCCCCCCCCCCCN(CCO)CCO`, for which the AC50 in [2] was 69.7 µM (active); in test [3], 46.9 µM (active); in test [4] it was 64.3 µM (active); in [8], 49.2 µM (active); in [5], 53.4 µM (active); in test [6], 75.6 µM (active). Also, the AC50 in test [9] is 59.3 µM (active); in [7], 69.1 µM (active).
In the case of `CC(O)(c1ccc(Cl)cc1)c1ccc(Cl)cc1`, the compound was classed as inactive in test [1], in test [2], in [4], in test [8], in test [5] and in test [6]. The outcome in [7] was inactive.
Consider `O=S(=O)(O)c1cc(Cl)c(Cl)cc1Cl`, for which the call in [1], in test [2], in test [5] and in test [6] was inactive.
For `CCN(Cc1cccc(S(=O)(=O)O)c1)c1ccccc1`, the call in test [1], in [2], in test [8], in test [5], in [6] and in [9] was inactive.
`COC(=O)CCCC(=O)O`: the result in test [1], in test [2], in test [3], in [4], in test [8] and in test [9] was inactive. In test [7], the result was inactive.
As to `Oc1c(I)cc(Cl)c2cccnc12`, the AC50 in test [2] was 8.67 µM (active); in test [3] it was 7.99 µM (active); in test [4] it was 12.7 µM (active); in [5], 4.52 µM (active) and 18.6 µM (active); in test [6], 7.84 µM (active). The outcome in [2], in test [3], in [4], in [8], in test [6] and in [9] was inactive. Further, the result in test [7] was inactive.
